High-throughput results as filed in PubChem BioAssay.
A selection: hits, their analogues and other compounds. The true share with any hit is near 2.6%.
Myc binder: binders of human c-Myc | calls only | small molecule microarray, His-c-Myc binding, anti-His fluorescence | P01106 | hit rate 1.5% among 17,000;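 active = spot fluorescence over background with P-value below 7% in all four replicate spots, showing protein binding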
Target sequence (P01106 whole entry, looked up): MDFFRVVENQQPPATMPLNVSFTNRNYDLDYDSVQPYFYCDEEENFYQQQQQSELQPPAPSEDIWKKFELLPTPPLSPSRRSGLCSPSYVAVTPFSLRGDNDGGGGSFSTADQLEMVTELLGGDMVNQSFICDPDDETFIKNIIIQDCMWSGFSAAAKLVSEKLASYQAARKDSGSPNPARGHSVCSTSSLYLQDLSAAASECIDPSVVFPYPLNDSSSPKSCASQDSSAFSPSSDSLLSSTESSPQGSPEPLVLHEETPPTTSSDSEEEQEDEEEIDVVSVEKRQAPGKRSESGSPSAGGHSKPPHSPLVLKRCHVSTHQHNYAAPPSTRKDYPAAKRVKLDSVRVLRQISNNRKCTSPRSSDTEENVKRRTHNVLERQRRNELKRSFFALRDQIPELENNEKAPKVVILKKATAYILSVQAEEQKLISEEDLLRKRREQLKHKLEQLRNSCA
STAT3 binder: binders of human STAT3 | Small molecule microarray, His-STAT3 binding, anti-His fluorescence | hit rate 0.2% among 17,000 | calls only;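 active = compounds whose four printed spots each show fluorescence over background unusually high for their array block, chance value under 7%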
NFkB binder: NF-kappa-B p105 (human) binding. hit rate 1.3% among 17,000. AID 624139. Small molecule microarray, anti-His fluorescence binding. calls only;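 active = spot fluorescence over background significantly raised, with a chance value under 7% in all four replicate spots of the compound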;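 also: probe protein is his-tagged human p50 processed subunit at 1 µg/ml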
mut p53 react: restores mutant p53 pathway signaling in SW480 cells; SW480 PUMA-promoter luciferase, p53 mutant reactivation; activation, % at 9.98 µM; hit rate 1.5% among 28,000; AID 624151; in the data active = activation above about 52%; inconclusive = no clear call, values can overlap the other calls
mut p53 SMM: binders of human mutant p53 | small molecule microarray binding, anti-GST fluorescence | calls only | hit rate 0.4% among 17,000 | AID 624136;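 active = compounds whose four printed spots each glow above background more than chance allows, each with a p-value under 7%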
Large screens that a line does not name were inactive.

O=C(CS(=O)(=O)c1ccc2ccccc2c1)c1cc2ccccc2oc1=O	Myc binder active
COc1ccccc1NC(=O)COc1ccc(Cl)cc1CO	mut p53 react 63
Cc1ccccc1-c1ccc2c(c1)O[C@H](CN(C)C(=O)c1ccccn1)[C@@H](C)CN([C@@H](C)CO)S2(=O)=O	none (no result: Myc binder, STAT3 binder, NFkB binder, mut p53 SMM)
COc1ccc(-n2c(SCCCN3C(=O)c4cccc5cccc(c45)C3=O)nnc2-c2ccncc2)cc1	none (no result: Myc binder, STAT3 binder, NFkB binder, mut p53 SMM)
O=C(Cn1nnc2sc3c(c2c1=O)CCCC3)NCc1ccco1	Myc binder active
C[C@@H]1CN([C@@H](C)CO)C(=O)c2cc(NS(=O)(=O)c3cccs3)ccc2O[C@@H](C)CCCCO[C@@H]1CN(C)C(=O)CCC(F)(F)F	NFkB binder active
COc1ccc(Cl)cc1NC(=O)COc1ccccc1OC	mut p53 react 99
CCOc1cc(CO)c(Br)cc1OCC(=O)O	Myc binder active
COc1ccc(-c2oc3cc(O[C@@H]4O[C@@H](C)[C@H](O)[C@@H](O)[C@H]4O)cc(O)c3c(=O)c2O[C@@H]2O[C@H](CO)[C@@H](O)[C@H](O)[C@H]2O)cc1	none
COc1ccc(NC(=O)CNS(=O)(=O)c2ccc(C)cc2)cc1Cl	none (no result: Myc binder, STAT3 binder, NFkB binder, mut p53 SMM)
Cc1cc(OCC(=O)Nc2ccccc2CO)cc(C)c1Br	none (no result: Myc binder, STAT3 binder, NFkB binder, mut p53 SMM)
O=C(COc1ccc(Br)cc1Cl)Nc1ccccc1CO	mut p53 react 75 (no result: Myc binder, STAT3 binder, NFkB binder, mut p53 SMM)
O=C(COc1ccccc1Cl)NCc1ccco1	none (no result: Myc binder, STAT3 binder, NFkB binder, mut p53 SMM)
C[C@H](CO)N1C[C@H](C)[C@H](CN(C)S(=O)(=O)c2cn(C)cn2)Oc2ncc(Br)cc2C1=O	none
CNC(=O)COc1ccc(NC(=O)c2ccc(-c3nn(C)c(=O)c4ccccc34)cc2)cc1	none (no result: Myc binder, STAT3 binder, NFkB binder, mut p53 SMM)
Cc1ccn2cc(-c3cccc(NS(=O)(=O)c4cccc([N+](=O)[O-])c4)c3)nc2c1	mut p53 react 170 (no result: Myc binder, STAT3 binder, NFkB binder, mut p53 SMM)
COc1ccc(-c2nc3cc(C(C)C)ccc3o2)cc1NC(=O)COc1ccc(C)cc1	mut p53 react 64 (no result: Myc binder, STAT3 binder, NFkB binder, mut p53 SMM)
CCOc1ccccc1CNCCN1CCOCC1	Myc binder active
OCc1nc2ccccc2n1CCCOc1ccc(Br)cc1	mut p53 react 56 (no result: Myc binder, STAT3 binder, NFkB binder, mut p53 SMM)
COC(=O)c1ccccc1NC(=O)CSc1nnc(-c2ccc(C)cc2)o1	none (no result: Myc binder, STAT3 binder, NFkB binder, mut p53 SMM)
O=C(COc1cc(Cl)c(Cl)cc1Cl)NCc1ccco1	mut p53 react 56
O=c1c(-c2ccc(O)cc2)coc2cc(OC3OC(CO)C(O)C(O)C3O)cc(O)c12 (stereo unspecified)	mut p53 react 90
O=C1O[C@H](c2ccccc2)[C@H](c2ccccc2)N2[C@H]1[C@@H](C(=O)N1CCCCCCC1)[C@]1(C(=O)Nc3ccc(C#CC4(O)CCCCCC4)cc31)[C@H]2c1ccc(O)cc1	none (no result: mut p53 react)
O=C1c2cccc3cccc(c23)C(=O)N1CCCSc1n[nH]c(-c2ccc(F)cc2)n1	mut p53 react 55 (no result: Myc binder, STAT3 binder, NFkB binder, mut p53 SMM)
COc1ccc2ncc3c(c2c1)-c1cc(Cl)ccc1OC3	mut p53 react 69 (no result: Myc binder, STAT3 binder, NFkB binder, mut p53 SMM)
C[C@]12C[C@H](O)C3C(CC[C@@H]4C[C@H](O)CC[C@]34C)C1CC[C@@H]2C(=O)CO (stereo partly specified)	none
Cc1nn2c3ccccc3n(C)c2c1C(=O)CN1CCOCC1	mut p53 react inconclusive
C[C@]12CCC(=O)C=C1CC[C@@H]1C2CC[C@@]2(C)C1CC[C@@H]2C(=O)CO (stereo partly specified)	mut p53 SMM active
Cc1occc1-c1nnc2sc(-c3ccc(-c4ccccc4[N+](=O)[O-])o3)nn12	mut p53 react inconclusive, mut p53 SMM active
COc1ccc(Cl)cc1NC(=O)COc1ccccc1[N+](=O)[O-]	none
CSc1ccccc1NC(=O)CN(c1cccc(C)c1)S(C)(=O)=O	none (no result: Myc binder, STAT3 binder, NFkB binder, mut p53 SMM)
C[C@H]1CCCCO[C@H](CN(C)C)[C@@H](C)CN([C@@H](C)CO)C(=O)c2cc(NS(=O)(=O)c3cccs3)ccc2O1	none
C[C@H](CO)N1C[C@H](C)[C@@H](CN(C)S(C)(=O)=O)OCCCC[C@H](C)Oc2ccc(NC(=O)Nc3ccc4c(c3)OCO4)cc2C1=O	none (no result: Myc binder, STAT3 binder, NFkB binder, mut p53 SMM)
C[C@@H]1CCCCO[C@H](CN(C)C(=O)CCC(F)(F)F)[C@@H](C)CN([C@H](C)CO)C(=O)c2cc(NS(=O)(=O)c3cccs3)ccc2O1	none
COC(=O)c1ccc(NC(=O)CN2C(=O)CN(c3ccc(Br)cc3)C2=O)cc1	none
C[C@H](CO)N1C[C@H](C)[C@@H](CN(C)C(=O)CCC(F)(F)F)OCCCC[C@H](C)Oc2ccc(NS(C)(=O)=O)cc2C1=O	Myc binder active, NFkB binder active
COC(=O)c1cccc(NC(=O)CSc2nnc(-c3ccc(Cl)cc3)n2C)c1	none (no result: Myc binder, STAT3 binder, NFkB binder, mut p53 SMM)
COc1ccccc1CN1CC(C(=O)O)CC1=O (stereo unspecified)	Myc binder active
COc1ccc(NC(=O)CSc2nc(-c3ccc(Cl)cc3)cc(C(F)(F)F)n2)c([N+](=O)[O-])c1	none (no result: Myc binder, STAT3 binder, NFkB binder, mut p53 SMM)
Cn1c(SCCCN2C(=O)c3cccc4cccc(c34)C2=O)nnc1-c1cccs1	none (no result: Myc binder, STAT3 binder, NFkB binder, mut p53 SMM)
O=C1c2cccc3cccc(c23)C(=O)N1CCCSc1ncn[nH]1	Myc binder active
C[C@@H]1CCCCO[C@@H](CN(C)C(=O)CCC(F)(F)F)[C@H](C)CN([C@@H](C)CO)C(=O)c2cc(NS(=O)(=O)c3ccccc3)ccc2O1	Myc binder active, NFkB binder active
CC(C)=CCc1c(O)c(CC=C(C)C)c2c(c1O)C(=O)CC(c1ccccc1)O2 (stereo unspecified)	Myc binder active
O=C1/C(=C/c2ccc(N3CCOCC3)cc2)CCC1C1CCCC1 (stereo unspecified)	mut p53 react 65 (no result: Myc binder, STAT3 binder, NFkB binder, mut p53 SMM)
Cc1ccc2nc(-c3ccc(C)c(NC(=O)COc4ccc([N+](=O)[O-])cc4)c3)oc2c1	mut p53 react 91 (no result: Myc binder, STAT3 binder, NFkB binder, mut p53 SMM)
COc1ccc(-c2nc3ccccc3o2)cc1NC(=O)COc1ccc(C(C)C)cc1	none
CC(=O)c1ccc(N2CCOCC2)cc1O	none (no result: mut p53 react)
O=C1O[C@@H](c2ccccc2)[C@@H](c2ccccc2)N2[C@@H](c3ccc(O)cc3)[C@]3(C(=O)Nc4ccc(C#CC5(O)CCCCCC5)cc43)[C@@H](C(=O)N3CCCCCCC3)[C@H]12	STAT3 binder active (no result: mut p53 react)
CCOc1ccc(NC(=O)CSc2nc3nc(C)cc(C)n3n2)cc1	none
COc1ccc(C#Cc2ccc3c(c2)[C@]2(C(=O)N3)[C@H](c3ccc(O)cc3)N3[C@H](c4ccccc4)[C@H](c4ccccc4)OC(=O)[C@H]3[C@@H]2C(=O)N2CCCCCCC2)cc1	STAT3 binder active, mut p53 SMM active (no result: mut p53 react)
Cc1noc(C)c1NC(=O)N(C)C[C@@H]1OCCCC[C@H](C)Oc2ccc(NS(C)(=O)=O)cc2C(=O)N([C@H](C)CO)C[C@@H]1C	none
CC(C)=CCc1c(O)cc(O)c2c1OC(c1ccccc1)CC2=O (stereo unspecified)	none
COc1ccc(CN(C)C[C@@H]2Oc3c(NC(=O)C4CCCCC4)cccc3C(=O)N([C@@H](C)CO)C[C@H]2C)cc1	none (no result: mut p53 react)
COc1ccc(-c2noc(CC(=O)O)c2-c2ccc(OC)cc2)cc1	Myc binder active
Clc1ccc2ncnc(NCc3ccc4c(c3)OCO4)c2c1	none
COc1ccc(CN(C)C[C@@H]2Oc3ccc(NC(=O)Cn4cnnn4)cc3CC(=O)N([C@H](C)CO)C[C@H]2C)cc1	none
